Outcome and AC50 data for 8 compounds are collected here from PubChem BioAssay (EPA / NIEHS).

For test [1], the target named is Glucocorticoid receptor (Homo sapiens) (UniProt P04150). Kind of test: ATG_GR_TRANS: Attagene TRANS-FACTORIAL HepG2 Assay for human Glucocorticoid Receptor (GR) (AID 2282978; active = hit-call score of the fitted dose curve at least 0.9, where 1 is the maximum;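 also: activators score as hits since higher reporter transcript over DMSO is fitted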). Conditions: HepG2 Attagene TRANS GR reporter, mRNA transcription. In a few lines:
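Multiplexed TRANS reporter system, HepG2; 24 h exposure; RNA → oligo(dT) RT → reporter-specific PCR → 6-FAM primer extension → HpaI cut → CE fluorescence. Gain-of-signal vs DMSO.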

For test [2], the target named is Bile acid receptor (Homo sapiens) (UniProt Q96RI1). Kind of test: ATG_FXR_TRANS: Attagene TRANS-FACTORIAL HepG2 Assay for Farnesoid X Receptor (FXR) (AID 2282979; active = hit-call score of the fitted dose curve at least 0.9, where 1 is the maximum;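 also: hits raise reporter mRNA above DMSO so AC50 marks FXR activation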). Conditions: HepG2 Attagene TRANS FXR-GAL4 reporter transcription. In outline:
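Chimeric FXR-GAL4 activity in transiently transfected human HepG2 liver cells is scored as induction of reporter mRNA after 24 h of dosing. Detection uses RT-PCR with fluorescent labelling and capillary electrophoresis, with DMSO serving as baseline.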

The target of test [3] is Oxysterols receptor LXR-alpha (Homo sapiens) (UniProt Q13133). Nature of the test: ATG_LXRa_TRANS: Attagene TRANS-FACTORIAL HepG2 Assay for human Liver X Receptor alpha (LXRa) (AID 2282980; active = hit-call score of the fitted dose curve at least 0.9, where 1 is the maximum). Conditions: HepG2 Attagene TRANS reporter, LXRa transactivation. In a few lines:
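Transient HepG2 transfectants, 24 h dosing, RT-PCR/CE mRNA reporter quantitation; gain-of-signal vs DMSO.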

The target in test [4] is Oxysterols receptor LXR-beta (Homo sapiens) (UniProt P55055). Nature of the test: ATG_LXRb_TRANS: Attagene TRANS-FACTORIAL HepG2 Assay for human Liver X Receptor beta (LXRb) (AID 2282981; active = hit-call score of the fitted dose curve at least 0.9, where 1 is the maximum). Conditions: HepG2 Attagene TRANS GAL4-LXRb reporter, mRNA. In outline:
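After 24 h of chemical treatment, transfected HepG2 cells yield total RNA; reporter cDNA is PCR-amplified, FAM-labelled, HpaI-cut and run on capillary electrophoresis. Signal reflects chimeric LXRb-Gal4 activity on GAL4-UAS reporters.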

Test [5] can be described thus: ATG_M_06_TRANS: Attagene TRANS-FACTORIAL HepG2 Assay for M06 Transcription Factor (Internal Marker) (AID 2282983; active = hit-call score of the fitted dose curve at least 0.9, where 1 is the maximum). Conditions: HepG2 Attagene TRANS M06 internal marker reporter. In a few lines: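 Human liver HepG2 cells bearing transiently transfected chimeric NR-GAL4 reporter units were treated with chemicals for 24 h. Total RNA was reverse-transcribed, reporter sequences amplified and labelled, then quantified by capillary electrophoresis. Activity was fitted upward relative to DMSO.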

A short description of test [6]: ATG_M_32_TRANS: Attagene TRANS-FACTORIAL HepG2 Assay for M32 Transcription Factor (Internal Marker) (AID 2282984; active = hit-call score of the fitted dose curve at least 0.9, where 1 is the maximum;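 also: transcript level of a background control reporter unit measured by RT-PCR and capillary electrophoresis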). Conditions: HepG2 Attagene TRANS M32 internal marker reporter. In a few lines: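 Cell-based TRANS-format assay in HepG2: exogenous chimeric GAL4 reporter units transiently expressed, compounds applied 24 h. Reporter mRNA detected by RT-PCR plus capillary electrophoresis; this readout is an internal background marker.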

Test [7] deals with Transcriptional activator Myb (Homo sapiens) (UniProt P10242). Kind of test: ATG_Myb_CIS: Attagene CIS-FACTORIAL HepG2 Assay for human Myeloblastosis (Myb) Proto-Oncogene Transcription Factor (AID 2282986). Conditions: HepG2 Attagene CIS-FACTORIAL Myb reporter transcription; actives raise or lower the signal. In a few lines: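 Endogenous transcription factor activity at a Myb-responsive cis element is reported in human liver HepG2 cells after 24 h chemical treatment. Reporter mRNA is detected by RT-PCR and capillary electrophoresis fluorescence, with DMSO as baseline.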
Transcriptional activator Myb (Homo sapiens), sequence (P10242 whole entry, looked up): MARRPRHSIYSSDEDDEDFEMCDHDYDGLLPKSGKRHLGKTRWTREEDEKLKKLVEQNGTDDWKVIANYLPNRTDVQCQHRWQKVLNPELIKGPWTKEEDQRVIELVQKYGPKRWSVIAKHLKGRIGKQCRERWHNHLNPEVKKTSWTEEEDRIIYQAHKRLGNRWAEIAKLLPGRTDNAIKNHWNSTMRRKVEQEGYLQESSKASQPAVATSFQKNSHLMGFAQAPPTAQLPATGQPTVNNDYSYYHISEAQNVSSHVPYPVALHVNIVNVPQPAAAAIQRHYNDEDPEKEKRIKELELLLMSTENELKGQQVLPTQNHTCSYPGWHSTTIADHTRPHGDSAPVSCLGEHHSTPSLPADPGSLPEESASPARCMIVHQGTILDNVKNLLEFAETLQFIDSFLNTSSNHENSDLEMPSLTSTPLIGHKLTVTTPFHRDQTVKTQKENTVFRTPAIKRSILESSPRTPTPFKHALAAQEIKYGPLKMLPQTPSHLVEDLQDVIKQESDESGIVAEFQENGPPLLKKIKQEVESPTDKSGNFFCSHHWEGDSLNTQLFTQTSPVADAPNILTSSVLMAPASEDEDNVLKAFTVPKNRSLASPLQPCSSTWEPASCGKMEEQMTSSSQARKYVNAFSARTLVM

A short description of test [8]: ATG_NFI_CIS: Attagene CIS-FACTORIAL HepG2 Assay for human Nuclear Factor I (NFI) (AID 2282989). Conditions: HepG2 cis-regulatory reporter, NFI response element transcription; actives raise or lower the signal. In a few lines: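 Reporter transcripts were measured by RT-PCR with fluorescent primer extension and capillary electrophoresis 24 h post-treatment. HepG2 cells carried transiently transfected cis-regulated reporter constructs reporting endogenous factor activity; gain or loss fitted against DMSO baseline.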

Test [9] concerns the target Myc proto-oncogene protein (Homo sapiens) (UniProt P01106). Nature of the test: ATG_Myc_CIS: Attagene CIS-FACTORIAL HepG2 Assay for human Myelocytomatosis (Myc) Proto-Oncogene Transcription Factor (AID 2282990). Conditions: HepG2, Attagene cis-reporter transcription factor activity; actives raise or lower the signal. In a few lines: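 HepG2, transient MRTU transfection (cis promoters, endogenous TFs); 24 h dosing; TriZol RNA → oligo(dT) RT → PCR → 6-FAM primer extension → HpaI cut → CE. Bidirectional fit vs DMSO.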

The nature of test [10]: ATG_NF_kB_CIS: Attagene CIS-FACTORIAL HepG2 Assay for human Nuclear Factor Kappa B (NF-kB) (AID 2282991). The note with it: HepG2 Attagene cis-factorial NF-kB reporter mRNA; actives raise or lower the signal. In a few lines: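 Multiplexed cis-reporter assay in transiently transfected HepG2. 24 h treatment; RNA isolated, RT-PCR, labelled fragments resolved by CE. DMSO baseline.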

The nature of test [11]: ATG_NRF2_ARE_CIS: Attagene CIS-FACTORIAL HepG2 Assay for human Nuclear Factor Erythroid 2 Related Factor 2 (NFR2) response to Antioxidant Response Elements (ARE) (AID 2282992).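 As to AC50: reporter mRNA level measured by RT-PCR and capillary electrophoresis fluorescence.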 The note with it: HepG2 Attagene ARE/NRF2 reporter, transcription factor activity; actives raise or lower the signal. In outline:
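Readout: reporter mRNA quantified by RT-PCR plus FAM-labelled primer extension, HpaI digestion and capillary electrophoresis, 24 h after dosing transfected HepG2 cells. Gain or loss of signal is fitted bidirectionally against DMSO baseline.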

The nature of test [12]: ATG_Oct_MLP_CIS: Attagene CIS-FACTORIAL HepG2 Assay for human Octamer-Binding Transcription Factor (Oct) (AID 2282993). Conditions: HepG2 Attagene cis-factorial Oct reporter, mRNA; actives raise or lower the signal. In a few lines: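 Readout is reporter transcript level from RT-PCR with fluorescent primer extension and capillary electrophoresis, fitted in both directions against DMSO. Transfected HepG2 reporter units report endogenous factor activity after 24 h dosing.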

In test [13] the target is Cellular tumor antigen p53 (Homo sapiens) (UniProt P04637). Kind of test: ATG_p53_CIS: Attagene CIS-FACTORIAL HepG2 Assay for human p53 Transcription Factor (AID 2282994). Conditions: HepG2 p53 cis-element reporter, Attagene mRNA; actives raise or lower the signal. In a few lines:
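Read-out: reporter mRNA by RT-PCR plus capillary electrophoresis with fluorescence detection. Human HepG2 liver cells carried transfected multi-reporter cis-element constructs, dosed 24 h. Gain or loss of signal fitted bidirectionally against DMSO control.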

A short description of test [14]: BSK_3C_uPAR: BioMAP Diversity Plus: 3C Assay for Urokinase-type plasminogen activator receptor (uPAR) Biomarker Activity (AID 2282998). Conditions: BioMAP 3C HUVEC, uPAR biomarker ELISA; actives raise or lower the signal. In a few lines: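 Cell-surface uPAR on HUVEC (3C system) read by ELISA at 24 h post-treatment, with DMSO as baseline and fitting in both directions. Parallel cultures stained with SRB to flag overt cytotoxicity.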
(ELISA stands for enzyme-linked immunosorbent assay.)

The nature of test [15]: BSK_3C_VCAM1: BioMAP Diversity Plus: 3C Assay for Vascular cell adhesion molecule 1 (VCAM1) Biomarker Activity (AID 2282999). Conditions: BioMAP 3C HUVEC, VCAM1 ELISA, cytokine-stimulated; actives raise or lower the signal. In outline: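 Activity fitted in both directions relative to DMSO, with ELISA measurement of the surface marker on primary HUVEC (3C) at 24 h post-treatment; parallel SRB staining (0.1% SRB, TCA-fixed, 560 nm) flagged overt cytotoxicity.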

Test [16] can be described thus: BSK_3C_TissueFactor: BioMAP Diversity Plus: 3C Assay for Tissue Factor Biomarker Activity (AID 2282997). The note with it: BioMAP 3C HUVEC, tissue factor biomarker readout; actives raise or lower the signal. In a few lines: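 Cells used were primary human umbilical vein endothelial cells. They were dosed with chemical, and after 24 h Tissue Factor was quantified by ELISA. Curves were fitted bidirectionally with DMSO as baseline.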

Test [17] deals with Nuclear receptor subfamily 4 group A member 2 (Homo sapiens) (UniProt P43354). Kind of test: ATG_NURR1_TRANS: Attagene TRANS-FACTORIAL HepG2 Assay for human Nuclear Receptor Related Protein 1 (NURR1) (AID 2282985; active = hit-call score of the fitted dose curve at least 0.9, where 1 is the maximum). The note with it: HepG2 Attagene TRANS reporter, mRNA readout. In a few lines:
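Measures transcriptional activation by an exogenous NR-Gal4 chimera in transfected HepG2 liver cells. After 24 h, reporter RNA is reverse-transcribed, amplified and resolved by capillary electrophoresis; DMSO defines baseline.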

Test [18] deals with Nuclear respiratory factor 1 (Homo sapiens) (UniProt Q16656). Nature of the test: ATG_NRF1_CIS: Attagene CIS-FACTORIAL HepG2 Assay for human Nuclear Respiratory Factor 1 (NRF1) Orphan Gene (AID 2282987). Conditions: HepG2 NRF1 cis-element reporter, Attagene multiplex; actives raise or lower the signal. In a few lines: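 Human hepatoma HepG2 cells carrying transfected promoter-regulated reporter units were incubated with test chemicals for 24 h. Reporter transcripts were measured by RT-PCR plus capillary electrophoresis, and endpoints derived by bidirectional fitting with DMSO as baseline.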
Nuclear respiratory factor 1 (Homo sapiens), sequence (Q16656 whole entry, looked up): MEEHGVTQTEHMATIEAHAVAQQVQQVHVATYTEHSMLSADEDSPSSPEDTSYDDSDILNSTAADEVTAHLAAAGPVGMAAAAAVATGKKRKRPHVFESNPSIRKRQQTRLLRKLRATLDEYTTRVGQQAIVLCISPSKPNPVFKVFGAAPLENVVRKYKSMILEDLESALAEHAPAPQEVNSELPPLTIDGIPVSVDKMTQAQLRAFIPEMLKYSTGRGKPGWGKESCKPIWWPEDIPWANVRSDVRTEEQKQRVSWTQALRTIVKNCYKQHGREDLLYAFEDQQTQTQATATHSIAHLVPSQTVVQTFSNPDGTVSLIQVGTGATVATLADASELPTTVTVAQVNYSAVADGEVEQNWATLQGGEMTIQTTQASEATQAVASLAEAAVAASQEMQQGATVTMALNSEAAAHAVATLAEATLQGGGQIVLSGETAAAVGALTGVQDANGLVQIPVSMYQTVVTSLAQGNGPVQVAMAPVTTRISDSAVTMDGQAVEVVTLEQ

What is called AC50 is the concentration at which the activity in the assay is half-maximal.

Records with an inconclusive call do not appear. Active and inactive are the calls of the source. The calls were made as follows, unless noted: active = hit-call score of the fitted dose curve at least 0.9, where 1 is the maximum; inactive = score below 0.9.

Glucocorticoid receptor (Homo sapiens), sequence (P04150 whole entry, looked up): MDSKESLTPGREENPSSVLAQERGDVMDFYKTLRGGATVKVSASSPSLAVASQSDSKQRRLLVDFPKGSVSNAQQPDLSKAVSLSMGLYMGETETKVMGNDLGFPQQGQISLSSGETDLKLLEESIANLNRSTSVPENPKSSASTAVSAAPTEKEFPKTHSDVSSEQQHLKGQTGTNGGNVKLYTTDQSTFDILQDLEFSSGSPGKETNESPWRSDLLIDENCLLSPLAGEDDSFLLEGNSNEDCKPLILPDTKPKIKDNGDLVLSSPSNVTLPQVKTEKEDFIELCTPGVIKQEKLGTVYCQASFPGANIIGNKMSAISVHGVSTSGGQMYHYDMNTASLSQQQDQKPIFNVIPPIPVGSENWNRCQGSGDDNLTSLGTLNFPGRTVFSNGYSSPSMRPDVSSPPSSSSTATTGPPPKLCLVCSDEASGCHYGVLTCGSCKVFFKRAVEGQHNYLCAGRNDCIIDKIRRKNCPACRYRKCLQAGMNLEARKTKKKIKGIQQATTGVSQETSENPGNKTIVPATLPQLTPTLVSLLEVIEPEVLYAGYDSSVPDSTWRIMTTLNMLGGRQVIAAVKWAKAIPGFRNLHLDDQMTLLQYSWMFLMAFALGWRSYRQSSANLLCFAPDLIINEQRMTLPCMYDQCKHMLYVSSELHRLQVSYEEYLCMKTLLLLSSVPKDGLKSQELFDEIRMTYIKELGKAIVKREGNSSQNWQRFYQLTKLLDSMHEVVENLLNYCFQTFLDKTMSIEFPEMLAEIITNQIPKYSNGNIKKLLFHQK
Oxysterols receptor LXR-alpha (Homo sapiens), sequence (Q13133 whole entry, looked up): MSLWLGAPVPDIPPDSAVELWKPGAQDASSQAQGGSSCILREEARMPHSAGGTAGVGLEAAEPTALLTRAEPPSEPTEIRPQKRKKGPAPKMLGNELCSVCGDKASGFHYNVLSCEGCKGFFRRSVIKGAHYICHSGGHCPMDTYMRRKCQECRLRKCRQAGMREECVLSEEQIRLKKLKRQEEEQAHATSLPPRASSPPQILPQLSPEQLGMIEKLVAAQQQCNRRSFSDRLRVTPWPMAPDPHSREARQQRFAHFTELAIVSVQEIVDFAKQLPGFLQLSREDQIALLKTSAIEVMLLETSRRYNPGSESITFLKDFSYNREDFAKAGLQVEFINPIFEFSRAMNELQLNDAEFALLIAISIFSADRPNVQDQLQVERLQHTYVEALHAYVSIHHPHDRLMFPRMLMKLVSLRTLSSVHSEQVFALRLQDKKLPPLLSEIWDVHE
Myc proto-oncogene protein (Homo sapiens), sequence (P01106 whole entry, looked up): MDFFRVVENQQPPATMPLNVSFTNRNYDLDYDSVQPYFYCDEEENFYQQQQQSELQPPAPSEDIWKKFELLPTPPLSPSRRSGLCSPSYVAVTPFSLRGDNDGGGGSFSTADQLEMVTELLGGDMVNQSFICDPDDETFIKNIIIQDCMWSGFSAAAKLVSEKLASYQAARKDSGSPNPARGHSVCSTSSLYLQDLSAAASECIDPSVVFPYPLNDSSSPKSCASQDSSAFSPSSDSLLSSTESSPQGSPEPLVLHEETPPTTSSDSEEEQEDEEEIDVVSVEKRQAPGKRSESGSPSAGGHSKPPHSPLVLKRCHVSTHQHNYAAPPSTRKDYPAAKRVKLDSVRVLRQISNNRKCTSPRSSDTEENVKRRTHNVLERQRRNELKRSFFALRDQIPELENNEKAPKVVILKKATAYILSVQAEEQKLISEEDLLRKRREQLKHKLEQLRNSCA
Oxysterols receptor LXR-beta (Homo sapiens), sequence (P55055 whole entry, looked up, the tested form may be a part): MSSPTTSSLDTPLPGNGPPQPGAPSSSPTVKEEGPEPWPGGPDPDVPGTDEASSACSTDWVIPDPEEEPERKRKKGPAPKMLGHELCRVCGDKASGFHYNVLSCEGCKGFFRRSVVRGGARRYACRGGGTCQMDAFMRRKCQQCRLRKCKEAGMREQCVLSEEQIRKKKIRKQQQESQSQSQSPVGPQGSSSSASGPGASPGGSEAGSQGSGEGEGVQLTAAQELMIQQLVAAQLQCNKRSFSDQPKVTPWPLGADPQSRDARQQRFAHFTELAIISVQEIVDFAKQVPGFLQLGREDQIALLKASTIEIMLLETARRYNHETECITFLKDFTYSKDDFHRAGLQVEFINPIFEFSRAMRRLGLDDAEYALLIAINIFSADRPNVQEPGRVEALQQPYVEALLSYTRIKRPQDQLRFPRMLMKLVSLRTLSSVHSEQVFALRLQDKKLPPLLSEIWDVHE
Cellular tumor antigen p53 (Homo sapiens), sequence (P04637 whole entry, looked up): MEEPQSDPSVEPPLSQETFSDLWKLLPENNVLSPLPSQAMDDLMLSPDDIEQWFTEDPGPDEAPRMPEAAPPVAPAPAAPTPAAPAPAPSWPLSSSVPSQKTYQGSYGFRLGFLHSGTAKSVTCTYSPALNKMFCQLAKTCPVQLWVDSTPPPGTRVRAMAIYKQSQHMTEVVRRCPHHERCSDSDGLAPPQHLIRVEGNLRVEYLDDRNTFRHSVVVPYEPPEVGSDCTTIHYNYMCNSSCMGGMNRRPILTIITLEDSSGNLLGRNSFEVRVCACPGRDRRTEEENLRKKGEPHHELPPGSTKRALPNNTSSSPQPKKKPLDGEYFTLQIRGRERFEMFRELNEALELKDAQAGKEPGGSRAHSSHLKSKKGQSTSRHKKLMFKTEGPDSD
Nuclear receptor subfamily 4 group A member 2 (Homo sapiens), sequence (P43354 whole entry, looked up, the tested form may be a part): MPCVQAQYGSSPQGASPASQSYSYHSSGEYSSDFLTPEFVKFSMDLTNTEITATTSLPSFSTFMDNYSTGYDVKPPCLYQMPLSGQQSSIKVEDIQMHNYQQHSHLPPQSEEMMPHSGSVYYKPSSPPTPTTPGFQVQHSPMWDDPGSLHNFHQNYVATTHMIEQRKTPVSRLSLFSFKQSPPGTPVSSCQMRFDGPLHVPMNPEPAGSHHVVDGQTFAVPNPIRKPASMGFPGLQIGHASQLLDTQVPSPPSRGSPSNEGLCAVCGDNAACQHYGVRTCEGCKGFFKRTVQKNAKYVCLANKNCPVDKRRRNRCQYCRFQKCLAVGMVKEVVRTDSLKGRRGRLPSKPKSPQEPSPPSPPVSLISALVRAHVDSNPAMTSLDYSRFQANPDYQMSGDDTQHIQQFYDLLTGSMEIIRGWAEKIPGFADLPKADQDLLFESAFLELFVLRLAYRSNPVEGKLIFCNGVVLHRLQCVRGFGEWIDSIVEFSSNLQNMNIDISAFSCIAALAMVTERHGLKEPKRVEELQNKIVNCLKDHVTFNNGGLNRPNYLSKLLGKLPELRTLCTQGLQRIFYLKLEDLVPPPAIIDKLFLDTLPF
Bile acid receptor (Homo sapiens), sequence (Q96RI1 whole entry, looked up, the tested form may be a part): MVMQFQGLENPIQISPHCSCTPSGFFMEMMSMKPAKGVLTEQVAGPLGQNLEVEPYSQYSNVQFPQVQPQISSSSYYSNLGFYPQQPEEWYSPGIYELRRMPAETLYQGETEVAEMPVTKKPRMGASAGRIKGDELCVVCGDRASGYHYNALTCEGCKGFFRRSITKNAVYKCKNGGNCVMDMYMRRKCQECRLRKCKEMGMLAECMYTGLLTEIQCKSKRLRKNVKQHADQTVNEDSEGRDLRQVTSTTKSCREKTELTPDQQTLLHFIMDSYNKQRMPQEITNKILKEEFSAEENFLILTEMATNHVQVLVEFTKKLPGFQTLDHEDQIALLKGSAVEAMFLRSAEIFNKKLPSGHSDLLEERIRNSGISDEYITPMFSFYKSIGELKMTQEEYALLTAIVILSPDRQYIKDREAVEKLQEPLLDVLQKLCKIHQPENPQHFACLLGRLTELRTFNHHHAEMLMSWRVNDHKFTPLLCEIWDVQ

As to `COc1nn(CSP(=S)(OC)OC)c(=O)s1`, the compound was called inactive in test [1], in test [2], in test [3], in test [4], in test [5] and in test [6]. Moreover, the compound was classed as inactive in test [7], in test [8], in test [9], in test [10], in [13] and in test [14]. The outcome in test [15] was inactive. Besides, the AC50 in test [11] was 23.4 µM (active); in test [12], 18 µM (active).
Turning to `CC[C@H](C)[C@H]1O[C@]2(C=C[C@@H]1C)C[C@@H]1C[C@@H](C/C=C(\C)[C@@H](O[C@H]3C[C@H](OC)[C@@H](O[C@H]4C[C@H](OC)[C@@H](O)[C@H](C)O4)[C@H](C)O3)[C@@H](C)/C=C/C=C3\CO[C@@H]4[C@H](O)C(C)=C[C@@H](C(=O)O1)[C@]34O)O2` (tested in a mixture with another compound), the compound was called inactive in [1], in test [4], in [7], in test [8], in [9] and in test [10]. Moreover, the outcome in test [11], in test [12] and in test [13] was inactive. Moreover, the results for the AC50 in test [16], in test [14] and in test [15] were 12 µM (active), 5.44 µM (active) and 9.38 µM (active), respectively.
Consider `COC(=O)c1ccccc1S(=O)(=O)NC(=O)N(C)c1nc(C)nc(OC)n1`, for which the compound was called inactive in test [4], in [5], in test [17], in test [7], in [18] and in test [8]. In addition, the call in test [9], in test [10], in [11], in [12], in test [13] and in [14] was inactive. Also, the outcome in [15] was inactive.
Regarding `Clc1ccccc1-c1nnc(-c2ccccc2Cl)nn1`, the outcome in test [4], in test [6], in test [17], in test [7], in test [18] and in test [8] was inactive. The compound was called inactive in test [9], in test [12], in test [14] and in test [15]. Moreover, the concentration at half-maximal activity (AC50) in [11] is 13.6 µM (active).
With `CCOC1Oc2ccc(OS(C)(=O)=O)cc2C1(C)C` (centres undefined), the call in [3], in test [4], in [6], in test [17], in [7] and in test [8] was inactive. The compound was classed as inactive in test [9], in test [10], in [14] and in [15]. For the same compound, the AC50 in test [11] is 9.79 µM (active); in test [12], 23.9 µM (active).
Regarding `CN1CSC(=S)N(C)C1`, the compound was called inactive in test [1], in [3], in test [4], in test [5], in [6] and in test [17]. Moreover, the compound was called inactive in test [7], in test [9], in [10], in test [13] and in test [14]. Besides, the concentration at half-maximal activity (AC50) in [8] is 69.1 µM (active); in test [11], 21.7 µM (active); in test [12], 24.6 µM (active); in test [15], 21.5 µM (active).
In the case of `CNC(=O)Oc1ccccc1OC(C)C`, the compound was called inactive in test [1], in test [4], in [17], in test [7], in test [8] and in test [9]. For the same compound, the compound was called inactive in [10], in test [11], in test [12], in [13], in test [14] and in test [15].
Consider `N#Cc1c(Cl)c(Cl)c(Cl)c(C#N)c1Cl`, for which the outcome in test [1], in test [2], in [3], in test [4], in [7] and in test [8] was inactive. The compound was called inactive in test [9], in [10] and in [13]. In addition, the half-maximal activity concentration (AC50) in test [11] was 0.0739 µM (active); in test [12], 0.143 µM (active); in test [16] it was 1.37 µM (active); in [14] it was 1.8 µM (active); in test [15], 1.06 µM (active).
